Reference: PubChem BioAssay (EPA / NIEHS)
Inconclusive results are not listed. The source made the active and inactive calls. How the source made its calls: active means hit-call score of the fitted dose curve at least 0.9, where 1 is the maximum; inconclusive means response in the unintended direction; inactive means score below 0.9.

Read-out: Cytochrome P450 2C19 (Homo sapiens) (UniProt P33261)
Test: CLD_CYP2C19_48hr: CellzDirect (CLD) Gene Expression Assay for xenobiotic metabolism (CYP2C19) at 48 hours (AID 2283700);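 further: fitted upward so actives raise CYP2C19 mRNA above the 0.2% DMSO vehicle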
Method: CLD_48hr is a cell-based, multiplexed-readout assay that uses hepatocyte, a human liver primary cell, with measurements taken at 48 hours after chemical dosing in a 96-well plate.CLD_CYP2C19_48hr is one of 16 assay component(s) measured or calculated from the CLD_48hr assay. It is designed to make measurements of mRNA induction, a form of inducible reporter, as detected with chemiluminescence signals by Quantitative Nuclease Protection Assay (qNPA) technology.Data from the assay component CLD_CYP2C19_48hr was analyzed at the endpoint, CLD_CYP2C19_48hr, in the positive analysis fitting direction relative to DMSO as the negative control and baseline of activity. Using a type of inducible reporter, gain-of-signal activity can be used to understand changes in the reporter gene as they relate to the gene CYP2C19. Furthermore, this assay endpoint can be referred to as a primary readout. To generalize the intended target to other relatable targets, this assay endpoint is annotated to the cyp intended target family, where subfamily is xenobiotic metabolism.
Human hepatocyte cultures were treated daily for two consecutive days with fresh dosing solutions containing appropriate concentrations of the 320 ToxCast chemicals (chemical identities were blinded to CellzDirect and other ToxCast collaborators), vehicle control (0.2% DMSO), and positive control inducers as summarized in Table 1. Due to the large number of treatment groups and chemicals examined, the ToxCast chemicals were divided into two groups (spanning two independent cultures of hepatocytes from separate donor preparations (Hu778: ToxCast plates 1 and 2; Hu776: ToxCast plates 3 and 4). Each preparation of human hepatocyte cultures was treated with respective vehicle control, medium only control, set of six positive controls/reference chemicals for the five hepatic receptor pathways, and a subset of eight of the ToxCast chemicals (indoxacarb, pyrithiobac-sodium, norflurazon, cyhalofop-butyl, methomyl, thiram, acetochlor, and propiconazole). These replicate data, coupled with internal replicates designed within the blinded ToxCast chemical library, provided additional data to evaluate interindividual differences between hepatocyte preparations and their potential impact on chemical profiles.Cell morphology and integrity were evaluated using phase-contrast microscopy as an indicator of hepatocyte cell health (Tyson & Green, 1987). Cultures for each treatment group (i.e., media, vehicle [0.2% DMSO], positive control inducers [multiple concentrations], and the ToxCast chemicals [multiple concentrations]) were observed and cell morphology was assessed relative to vehicle control cultures at each harvest time point (0, 6, 24, or 48 h). […] Images were evaluated at the conclusion of the study to assess changes in cell integrity and account for the effects of chemical exposure on uncharacteristic changes in concentration-dependent gene expression profiles. The results from these determinations of apparent cytotoxicity were annotated (yes/no) alongside the corresponding qNPA data for reference.At the conclusion of each treatment period, hepatocyte cultures (96-well) were washed with 1 volume of HBSS, lysed by addition of 25 ul ArrayPlate lysis buffer (HTG, Tucson, AZ), and 70 ul/well of Denaturation Oil, denatured by incubation at 95C for 10 min, and frozen at approximately -70C until analysis by nuclease protection assay (qNPA) (Roberts et al., 2007). For qNPA analysis, cell lysates were thawed at 50C for approximately 30 min, qNPA probes were added, and samples were incubated at 95C for 10 min to begin the detection process by denaturing the target RNA, dissociating the duplexes and secondary structure hybridization. At the conclusion of the hybridization period, S1 nuclease reagent was added to each sample to digest all nonprotected nucleotides at 50C for 60-90 min. […]

Sequence of Cytochrome P450 2C19 (Homo sapiens) (P33261 whole entry, looked up): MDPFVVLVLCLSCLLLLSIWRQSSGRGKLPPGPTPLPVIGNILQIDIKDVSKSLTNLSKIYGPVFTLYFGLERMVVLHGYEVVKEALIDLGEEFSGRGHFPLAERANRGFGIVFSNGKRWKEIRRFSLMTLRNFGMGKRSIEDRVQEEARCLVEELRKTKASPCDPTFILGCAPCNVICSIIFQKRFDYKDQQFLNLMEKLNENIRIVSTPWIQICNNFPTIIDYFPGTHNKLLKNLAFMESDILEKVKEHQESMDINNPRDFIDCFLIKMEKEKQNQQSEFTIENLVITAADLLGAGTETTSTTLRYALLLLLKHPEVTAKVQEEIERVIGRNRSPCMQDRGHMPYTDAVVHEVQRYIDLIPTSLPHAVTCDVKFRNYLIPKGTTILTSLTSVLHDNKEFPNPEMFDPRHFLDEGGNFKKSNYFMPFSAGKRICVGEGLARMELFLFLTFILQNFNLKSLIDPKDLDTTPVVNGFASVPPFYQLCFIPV

Row | Structure (SMILES) | outcome
1 | COc1cc(OC)nc(Sc2cccc(Cl)c2C(=O)O)n1 | inactive
2 | S=C1NCCN1 | inactive
3 | Cc1nn(-c2cc(NS(C)(=O)=O)c(Cl)cc2Cl)c(=O)n1C(F)F | inactive
4 | CNC(=O)ON=C(C)SC | inactive
5 | O=C(O)c1cc(Oc2ccc(C(F)(F)F)cc2Cl)ccc1[N+](=O)[O-] | inactive
6 | CCOP(=S)(OCC)Oc1ccc2c(C)c(Cl)c(=O)oc2c1 | inactive
7 | CNC(=O)Oc1cccc2c1OC(C)(C)O2 | inactive
8 | CN1COCN(Cc2cnc(Cl)s2)C1=N[N+](=O)[O-] | inactive
9 | CCOP(=O)(NC(C)C)Oc1ccc(SC)c(C)c1 (stereo not given) | inactive
10 | CNC(=O)ON=C(SC)C(=O)N(C)C | inactive
11 | C[N+]1(C)CCCCC1 | inactive
12 | Cc1ccn2nc(S(=O)(=O)Nc3c(F)cccc3F)nc2n1 | inactive
13 | CCOP(=O)(OCC)Oc1cc(C)nc(C(C)C)n1 | inactive
14 | C=C(C)[C@H]1Cc2c(ccc3c2O[C@@H]2COc4cc(OC)c(OC)cc4[C@@H]2C3=O)O1 | inactive
15 | CC1=NNC(=O)N(/N=C/c2cccnc2)C1 | inactive
16 | COP(=O)(OC)OC(Br)C(Cl)(Cl)Br (stereo not given) | inactive
17 | CCCOc1nn(C(=O)NS(=O)(=O)c2ccccc2C(=O)OC)c(=O)n1C | inactive
18 | CC(Oc1cccc(Cl)c1)C(=O)O (stereo not given) | inactive
19 | CC(C1CC1)C(O)(Cn1cncn1)c1ccc(Cl)cc1 (stereo not given) | inactive
20 | CCCCOC(=O)c1ccccc1C(=O)O | inactive
21 | CN(C)NC(=O)CCC(=O)O | inactive
22 | CC(C)=CC1C(C(=O)OCN2C(=O)C3=C(CCCC3)C2=O)C1(C)C (stereo not given) | inactive
23 | CCc1cnc(C2=NC(C)(C(C)C)C(=O)N2)c(C(=O)O)c1 (stereo not given) | inactive
24 | CC(=NC#N)N(C)Cc1ccc(Cl)nc1 | inactive
25 | COc1cccc(C(=O)NN(C(=O)c2cc(C)cc(C)c2)C(C)(C)C)c1C | inactive
26 | CC1(C(=O)Nc2ccc(O)c(Cl)c2Cl)CCCCC1 | inactive
27 | COP(=O)(NC(C)=O)SC (stereo not given) | inactive
28 | CCCCOC(=O)[C@@H](C)Oc1ccc(Oc2ccc(C#N)cc2F)cc1 | inactive
29 | C#CC(C)(C)NC(=O)c1cc(Cl)cc(Cl)c1 | inactive
30 | CCOP(=S)(OCC)SCCSCC | inactive
